NPC1 prom act – NPC1 promoter activation; Huh7 NPC1 promoter luciferase reporter, 24 h; Potency, µM (top dose mostly 9.22 µM), for the others: at the highest dose activation, usual class: activators; 320,000 tested, 2.4% active; also: % of control where 0% means no effect; nearly all actives have a fitted effect of over 60% in size
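Luminescence from an NPC1 promoter-driven luciferase reporter in stably transfected Huh7 cells was measured after 24 h compound treatment at 37 °C, followed by 10 min ambient incubation with luciferase detection reagent.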
FLuc counter – counter-screen for miR-21 project: firefly luciferase inhibitors or activators. P08659. purified FLuc, Km substrates, luminescence inhibition. Potency, µM (top dose mostly 57.5 µM), for the others: at the highest dose activity change, negative = inhibition, hits mostly inhibitors. 360,000 tested, 6.9% active. AID 588342;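 also: plate controls were vehicle for no effect and reference inhibitor for full effect; nearly all actives have a fitted effect of over 55% in size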
Target sequence (P08659 whole entry, looked up): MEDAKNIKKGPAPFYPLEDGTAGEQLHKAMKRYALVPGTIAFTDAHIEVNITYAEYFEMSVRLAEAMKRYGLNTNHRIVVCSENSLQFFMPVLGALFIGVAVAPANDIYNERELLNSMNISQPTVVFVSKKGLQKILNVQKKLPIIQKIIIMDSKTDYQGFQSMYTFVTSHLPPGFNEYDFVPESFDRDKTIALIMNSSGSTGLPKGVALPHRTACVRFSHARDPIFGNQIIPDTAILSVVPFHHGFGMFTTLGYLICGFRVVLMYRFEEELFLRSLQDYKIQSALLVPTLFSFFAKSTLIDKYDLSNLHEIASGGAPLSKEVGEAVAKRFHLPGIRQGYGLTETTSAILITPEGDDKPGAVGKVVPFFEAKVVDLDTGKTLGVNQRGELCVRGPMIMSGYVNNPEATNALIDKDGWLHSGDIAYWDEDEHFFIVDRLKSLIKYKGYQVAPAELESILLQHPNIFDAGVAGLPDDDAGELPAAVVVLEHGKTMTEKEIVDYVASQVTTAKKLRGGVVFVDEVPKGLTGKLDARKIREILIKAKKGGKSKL
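Purified P. pyralis luciferase, 10 nM final, with Km-level 10 uM D-luciferin and 10 uM ATP in 50 mM Tris acetate pH 7.5, 10 mM Mg acetate, 0.01% Tween-20, 0.05% BSA; 6-point qHTS titration about 60 µM downward; luminescence read.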
ELG1 DNA repair – blocks ELG1-dependent DNA repair in HEK293T cells. Potency, µM (top dose mostly 46.1 µM), inactives show top-dose activity change, negative = inhibition, usual class: inhibitors. HEK293T ELG1-luciferase reporter, luminescence, 16 h; DNA damage induced by 5-fluorouridine. 330,000 tested, 2.3% active. AID 504467; also: % is scaled to controls: 0 for no effect and ±100 for the full control effect; nearly all actives have a fitted effect of over 55% in size
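Step one: seed 2,000 cells per well. Step two: pin-transfer compound or DMSO alongside 5-fluorouridine. Step three: incubate 16 hr, 37 °C, 5% CO2. Step four: add ONE-Glo, wait 30 min, read luminescence.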
ELG1 genotoxic – genotoxicity induction in ELG1-luciferase HEK293T cells. AID 504466. Potency, µM (doses to about 46 µM), inactives show top-dose activity change, positive = activation, actives largely listed as activators. 330,000 tested, 1.3% active. HEK293T ELG1-luciferase reporter, luminescence, 16 h; also: % of control where 0% means no effect; nearly all actives have a fitted effect of over 60% in size
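Step 1: seed 2,000 HEK293T ELG1-luciferase cells per well. Step 2: add compound or DMSO, incubate 16 hr at 37 °C. Step 3: ONE-Glo, 30 min at room temperature, read luminescence.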
SMN2 splice enh – increases expression of the SMN2 splice variant; HEK293 SMN2-luciferase splicing reporter, luminescence, 30-36 h; Potency, µM (titrated, usually from 46.1 µM), inactives show at the highest dose activity change, positive = activation, most hits filed as activators; 210,000 tested, 2.8% active; AID 1458; also: % of control where 0% means no effect; nearly all actives have a fitted effect of over 55% in size
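HEK293 cells carry an SMN2 […]–luciferase reporter in which exon 7 inclusion puts luciferase in frame. Cells were plated 10-12 h before compound addition, then incubated 30-36 h at 37C. ONE-Glo luminescence was read; sodium butyrate at 4.5 mM final served as control.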
Rab9 promoter act – activators of Rab9 promoter | Huh7 Rab9 promoter-luciferase reporter, luminescence, 24 h | Potency, µM (doses to about 9.22 µM), for the others: at the top dose activation, negative = inhibition, usual class: activators | 320,000 tested, 2.8% active; also: % of control where 0% means no effect; nearly all actives have a fitted effect of over 60% in size
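Using Huh7 cells stably transfected with Rab9 promoter–luciferase, compounds were incubated 24 h at 37 °C, 5% CO2; luciferase luminescence was read 10 min after reagent addition.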
* hit, by the source's call; ? = inconclusive; . = no result shown; [ ] = remark or other dose. Hits are enriched below; roughly 9.3% of the tested compounds scored in any of these assays. Calls follow the shape of the dose curve; as a rule, active = well fitted curve in the direction sought with a large enough effect; inconclusive = small, poorly fitted or top-dose-only effect, or another doubt; inactive = no such curve, though single readings can be large; an effect the other way counts as inactive or inconclusive. Potency is read from the fitted curve at half-maximal effect.

SMILES	NPC1 prom act	FLuc counter	ELG1 DNA repair	ELG1 genotoxic	SMN2 splice enh	Rab9 promoter act
Cc1nc2cc(NC(=O)N3c4ccccc4CC3C)ccc2n1C (configuration not stated)	0.5µM*	1.7µM*	?	?	2.8µM*	0.45µM*
CN(C)c1ccc(NC(=O)Cn2nnc3sc4c(c3c2=O)CCC(C(C)(C)C)C4)cc1 (configuration not stated)	.	-19%	.	.	?	.
Cc1ccc(-c2cc(-c3ccc4c(c3)OCO4)c(C#N)c(N)n2)o1	-3%	-10%	21µM*	6%	13%	3%
O=C(Cc1cccs1)NCc1ccccc1Br	?	19µM*	?	?	.	4µM*
Cc1ccc(NC(=O)C2C3/C=C\CCCCC32)cc1 (configuration not stated)	?	?	?	15%	?	3.5µM*
CCc1ccc(S(=O)(=O)/N=C2\C=C(Nc3ccc(O)cc3)C(=O)c3ccccc32)cc1	-41%	?	3.3µM*	-28%	.	-48%
CSc1ccc(C(=O)N2CCC(CCC(=O)NCc3ccc(F)cc3)CC2)cc1	-6%	-3%	?	5%	.	-2%
Cc1ccc(Nc2nc(-c3sc(N)nc3C)cs2)cc1	0.79µM*	2.1µM*	-1%	?	.	2.2µM*
C=C(NC(=O)C(=C)NC(=O)c1csc(C2=NC3c4csc(n4)C4NC(=O)c5csc(n5)C([C@@](C)(O)C(C)O)NC(=O)C5CSC(=N5)/C(=C\C)NC(=O)C(C(C)O)NC(=O)c5csc(n5)[C@]3(CC2)NC(=O)C(C)NC(=O)C(=C)NC(=O)C(C)NC(=O)C(C(C)CC)NC2C=Cc3c(C(C)O)cc(nc3C2O)C(=O)OC4C)n1)C(N)=O (some centres not stated)	-33%	2%	5.2µM*	?	.	-42%
CC(=O)c1cccc(NC(=O)CCCOc2ccc(C)cc2)c1	0%	-13%	0%	-2%	-20%	9%
COC(C(=O)Nc1ccc(C(N)=O)cc1)c1ccccc1 (configuration not stated)	1%	4%	-11%	-2%	16µM*	-8%
O=C(N/N=C/C(Br)=C\c1ccccc1)c1n[nH]c2c1CCC2	?	2.4µM*	?	2.3µM*	13µM*	20%
C=CCOc1ccc(/C=C2\SC(=S)N(NS(=O)(=O)c3ccc(C)cc3)C2=O)cc1	-4%	?	13%	-1%	.	1%[1.84 µM]
CC1=NN(C(N)=S)C(=O)C1N=Nc1cccc(C)c1 (configuration not stated)	?	?	0%	?	.	?
CC1(C)S[C@@H]2[C@H](NC(=O)[C@@H](NC(=O)N3CCNC3=O)c3ccccc3)C(=O)N2[C@H]1C(=O)O	.	.	.	.	-4%[20.6 µM]	.
COC(=O)c1cc(NC(=O)Cc2cc(OC)c(OC)c(OC)c2)cc(C(=O)OC)c1	-12%	3%	?	3%	14%	2%
CS(=O)(=O)Nc1cccc(C2=NN(C(=O)c3ccco3)C(c3cccs3)C2)c1 (configuration not stated)	2%	-7%	6.5µM*	-9%	.	2%
CCOc1ccc(-n2c(=O)c3c4c(sc3n(CC(=O)Nc3cccc(C(F)(F)F)c3)c2=O)CCCCC4)cc1	.	0%	.	.	8%	.
O=C(c1ccc(NS(=O)(=O)c2ccc3c(c2)OCCO3)cc1)N1CCCCC1	-5%	7%	23µM*	-12%	.	-4%
CCCCOc1ccc(C(=O)Nc2ccc(S(=O)(=O)Nc3nc(C)cc(C)n3)cc2)cc1	.	?	.	.	-20%	.
Cc1cc(C)cc(NC(=O)CCn2c(=O)c3cccn3c3ccccc32)c1	-29%	-1%	-15%	-9%	.	-24%
C/C(=C\c1ccc(Br)cc1)C(=O)c1c(C)cc(C)[nH]c1=O	-2%	1%	15µM*	-10%	.	-1%
O=C(CN1CCCCCC1)Nc1ccccc1OC(F)F	2%	-1%	10%	6%	.	1%
COc1ccc(-c2csc3ncnc(NCCCO)c23)cc1	-1%	-1%	4.6µM*	-11%	.	3%
O=C(N/N=C/C=C\c1cccc([N+](=O)[O-])c1)c1ccccn1	13%	-11%	?	-2%	7%	17%
Cc1ccc(C(=O)NCC(=O)NCC(c2cccs2)N2CCOCC2)cc1C (configuration not stated)	-1%	1%	?	1%	.	-1%

Assay outcomes deposited in PubChem by National Center for Advancing Translational Sciences (NCATS).
